From PubChem
697 NFkB inh: lowers PMA/ionomycin-induced NF-kB signal in 697 B cells. 697 B-cell NF-kB luciferase reporter, 16 h. 0.33% of 330,000 active. inhibition, % at 4 µM; in the data active = inhibition above about 35%
SMARCA2 activ: SMARCA2 function activation, primary screen; MG213 cells, MMTV-luciferase reporter, dexamethasone, overnight; activation, % at 9.1 µM; 1% of 370,000 active; AID 652017; in the data active = activation above about 7.8%;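 note: 0% = vehicle wells and 100% = reference activator wells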
esBAF inh: blocks esBAF chromatin remodeling in mouse ES cells; Bmi1-luciferase knock-in reporter, 24 h; 100% = twice the neutral-well signal; reporter increase, % at 12.5 µM; 2% of 350,000 active; in the data active = activation above about 40%; inconclusive = no clear call, values can overlap the other calls;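 note: 0% = median of the plate's neutral control wells and 100% = double that signal; a rise in the Bmi1 reporter signal indicates esBAF inhibition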
Gli-Sufu block: antagonists of Gli-Sufu signaling | inhibition, % at 5 µM | Sufu-KO-LIGHT fibroblasts, Gli luciferase reporter luminescence | 0.74% of 340,000 active;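 active = inhibition above about 55%, limit read from the data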;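 note: 0% = DMSO-treated cells and 100% = wells with medium but no cells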
Jurkat NFkB inh: lowers PMA/ionomycin-induced NF-kB signal in Jurkat cells | PMA/ionomycin-induced NF-kB luciferase reporter, luminescence | inhibition, % at 4 µM | 0.53% of 330,000 active | AID 435003; in the data active = inhibition above about 50%
Active calls of the source: *; ? = inconclusive; / = not tested or not shown. In the library only some 3.3% were active in any assay of this set; here they are far more common.

SMILES | 697 NFkB inh | SMARCA2 activ | esBAF inh | Gli-Sufu block | Jurkat NFkB inh
COc1ccc(CCN2C(=O)c3ccccc3C2c2nnnn2C(C)C)cc1OC (stereo not drawn) | / | -2 | / | / | /
CC(=O)Cc1nsc(NC(=O)c2cccc(F)c2)n1 | -19 | 4 | 61* | -42 | -1
O=C(CC1CCCC1)Nc1ccc(Br)cc1 | -47 | 5 | 67* | -22 | -44
C[C@H](CO)N1C[C@H](C)[C@@H](CN(C)S(=O)(=O)c2ccc(Cl)cc2)Oc2c(NC(=O)c3cnccn3)cccc2C1=O | / | / | 2 | / | /
Cc1[nH]nc(N=CC2=C(O)CC(c3ccco3)CC2=O)c1-c1ccccc1 (stereo not drawn) | -8 | -1 | 1 | -1 | 0
COc1cc2c3nnc(-c4ccc(F)cc4)c-3cn(Cc3ccccc3)c2cc1OC | -15 | 19* | 22 | 5 | -5
CCCC(=O)Nc1ccc2c(c1)C(=O)N(C)C[C@@H](OC)[C@@H](C)CN(C(=O)c1cnccn1)[C@@H](C)CO2 | / | / | -2 | / | /
C[C@@H]1CCCCO[C@@H](CN(C)C(=O)Nc2ccccc2)[C@H](C)CN([C@H](C)CO)C(=O)c2cc(NS(=O)(=O)c3ccc(F)cc3)ccc2O1 | / | / | 1 | / | /
O=C(COC(=O)c1ccccc1-n1cnnn1)c1ccc(F)c(F)c1 | -27 | 2 | 56* | -6 | -25
CCCNC(=O)N(C)C[C@H]1Oc2ncc(C#CCc3ccccc3)cc2C(=O)N([C@H](C)CO)C[C@@H]1C | / | / | 3 | / | /
Cc1cc(Cl)ccc1OCCCC(=O)N1CCCCC1 | -33 | 5 | 60* | -23 | -46
C/C=C/c1ccc2c(c1)O[C@H](CN(C)C(=O)C1CC1)[C@@H](C)CN([C@H](C)CO)S2(=O)=O | / | / | 2 | / | /
Cc1ccnc2nc(C(=O)Nc3nnc(CC(C)C)s3)nn12 | 8 | 2 | 8 | 12 | 8
O=c1oc2ccccc2cc1-c1nc(-c2cccs2)cs1 | 2 | 7 | 21 | 12 | -22
COc1ccc(N(CC(=O)Nc2cccc(SC)c2)S(C)(=O)=O)cc1 | -2 | 2 | 45* | 10 | -11
Cc1cccc(NC(=O)NC2CCCCCCC2)c1 | -71 | 6 | 62* | -59 | -59
Cc1ccc2nc(Cc3ccc(N)cc3)[nH]c2c1 | -37 | 0 | 44* | 10 | -10
Cc1cccc(-c2nnc(NC(=O)c3ccco3)s2)c1 | -101 | 0 | 59* | -57 | -20
Brc1ccc(/C=N/Nc2ccccn2)cc1 | -56 | 3 | 70* | -55 | -60
Clc1ccc(-n2ncc3c(NCc4cccnc4)ncnc32)cc1Cl | -240 | 1 | 65* | 12 | -63
COc1ccc(CN2C(=O)c3ccccc3C2c2nnnn2C(C)C)cc1OC (stereo not drawn) | / | 7.8* | / | / | /
Cc1[nH]c2ccccc2c1C(=O)/C=C/c1ccccc1 | -43 | 5 | 84* | -33 | -32
CC1=CC(C)(C)Nc2ccc(OC(=O)CN3C(=O)c4cccc5cccc(c45)C3=O)cc21 | / | -8 | -57 | 16 | /
C[C@@H]1CCCCO[C@@H](CN(C)Cc2ccc3c(c2)OCO3)[C@@H](C)CN([C@@H](C)CO)C(=O)c2cc(NC(=O)Nc3cccc4ccccc34)ccc2O1 | / | / | 5 | / | /
CCNc1oc(COc2ccccc2F)nc1C#N | -27 | -3 | 52* | -19 | -8
SMILES | 697 NFkB inh | SMARCA2 activ | esBAF inh | Gli-Sufu block | Jurkat NFkB inh
CCOC(=O)Nc1ccc(Oc2ccccc2)cc1 | -38 | 3 | 54* | -44 | -48
CN(C(=O)COc1ccc(Cl)cc1Br)C1CCCCC1 | -7 | 2 | 48* | -25 | -23
c1ccc(Nc2ccnc(Nc3ccccc3)n2)cc1 | -153 | 1 | 45* | -4 | -116
O=C(COc1ccc(Cl)cc1)Nc1cnn(Cc2c(Cl)cccc2Cl)c1 | -7 | -2 | -1 | -3 | 3
Cc1noc(C(=O)Nc2ccc(F)c(Cl)c2)c1Cl | -26 | 4 | 49* | -35 | -27
Cc1ccc(NC(=O)c2c(O)c3ccccc3n(C)c2=O)nc1 | -88 | -5 | 48* | -30 | -36
O=C(/C=C\Nc1ccc(Br)cc1)c1cccnc1 | -141 | 3 | / | -93 | -135
COc1ccc2sc(NC(C)=O)nc2c1 | -110 | 2 | 27 | -89 | -73
CCCCC(=O)N1CCN(c2nc3ccc(Cl)cc3s2)CC1 | -102 | -3 | 50* | -2 | -30
O=C(C[C@@H]1CC[C@H](NS(=O)(=O)c2ccc(F)cc2)[C@H](CO)O1)NCc1ccncn1 | / | / | -4 | / | /
COc1ccc(Br)cc1C(=O)Nc1cccc(-c2nnc(-c3ccco3)o2)c1 | -20 | 1 | -2 | 71* | -25
Cc1ccccc1-c1cnc2c(c1)C(=O)N([C@@H](C)CO)C[C@H](C)[C@@H](CN(C)C(=O)c1ccc(F)cc1)O2 | / | / | 3 | / | /
Cc1ccc(NC(=O)C(=O)NCC2CCCN2S(=O)(=O)c2cccs2)cc1 (stereo not drawn) | 13 | 2 | 7 | 2 | 1
Nc1ccc(OCc2ccccc2)cc1[N+](=O)[O-] | / | -1 | 44* | -32 | /
COCC#Cc1cnc2c(c1)C(=O)N([C@@H](C)CO)C[C@@H](C)[C@@H](CN(C)C(=O)Nc1ccccc1F)O2 | / | / | -5 | / | /
Cc1cc(C(=O)N2CCc3ccccc3C2)c(C)o1 | / | 1 | 52* | -28 | /
CC(C)NC(=O)N1[C@H](C(=O)N2CCOCC2)[C@@H](CO)[C@@H]2Cn3c(ccc(-c4ccc(F)cc4)c3=O)[C@@H]21 | / | / | 0 | / | /
C[C@H](CO)N1C[C@H](C)[C@H](CN(C)C(=O)Nc2ccccc2)Oc2ccc(NC(=O)CCCCCC(=O)Nc3ccccc3N)cc2CC1=O | / | / | 4 | / | /
O=C(NCCc1ccccc1)c1cc2ncc(Br)cn2n1 | -16 | 8.1* | 21 | -22 | -12
CN(C)CCNCCCNc1c2ccccc2nc2cccc([N+](=O)[O-])c12 | / | -6 | / | 62* | /
OC1CCCCC1Sc1nc2ccccc2s1 (stereo not drawn) | -46 | 6 | 53* | -41 | -27
Cc1[nH]n(C(N)=S)c(=O)c1N=Nc1ccc(Br)cc1 | -233 | 4 | 35 | -62 | -56
Cc1ccc(N=C2NC(=O)/C(=C/c3cccs3)S2)cc1C | -24 | 3 | / | -7 | -6
Nc1c(-c2ccc(Cl)cc2)cnn1-c1cccc([N+](=O)[O-])c1 | -47 | 2 | 64* | -33 | -39
O=S(=O)(c1ccccc1)N1CCN(c2nc3ccccc3s2)CC1 | -63 | -4 | 1 | -53 | -31
SMILES | 697 NFkB inh | SMARCA2 activ | esBAF inh | Gli-Sufu block | Jurkat NFkB inh
Clc1ccc(Nc2ncnc3c2cnn3-c2ccccc2)cc1 | -67 | 0 | 85* | -41 | -63
Cc1cc(=O)[nH]c(NN=Cc2cc(Br)ccc2O)n1 | / | -5 | -45 | 76* | /
Cc1nc(CN(C)c2ncnc3ccc(-c4ccc5c(c4)OCO5)cc23)cs1 | / | -2 | 43* | / | /
Cc1ccccc1OCC(=O)O/N=C(\N)c1ccncc1 | -62 | 2 | 58* | -53 | -67
C[C@@H]1CN([C@@H](C)CO)C(=O)c2cccc(N(C)C)c2O[C@H]1CN(C)S(=O)(=O)c1ccccc1 | / | / | -1 | / | /
COc1ccc(NC(=O)N(C)C[C@@H]2Oc3c(NS(=O)(=O)c4ccc(F)cc4)cccc3C(=O)N([C@H](C)CO)C[C@@H]2C)cc1 | / | / | 2 | / | /
COc1ccc(NC(=O)/C=C/c2ccccc2)cn1 | -8 | 3 | 42* | -77 | -99
